The record followed here is PubChem BioAssay (NCATS).

A short description of this assay: High-throughput drug toxicity screening in the BPDCN cell line Gen2.2 (AID 1224824). The conditions noted are these: Gen2.2 BPDCN cells; at 45.8 µM (top of the series) unless noted. An excerpt: Blastic plasmacytoid dendritic cell neoplasm (BPDCN) is a rare, aggressive and largely incurable hematologic malignancy originating from plasmacytoid dendritic cells (pDCs). Although an initial response to chemotherapy is common, BPDCN prognosis is extremely poor and most patients relapse with drug-resistant disease leading to a median overall survival of ~1 year after diagnosis. To explore novel potential therapeutic strategies in BPDCN, we performed a high-throughput drug toxicity screening in BPDCN cell liens, using of a library of 1,912 small molecules, enriched for compounds that are either approved or in early stages of development for cancer therapy.
A total of 500 exponentially growing Gen2.2 cells were seeded per well in 5 uL of media (RPMI + Glutamine, without phenol red plus10% FBS and 1X Pen/Strep) into 1536-well solid white high base tissue culture treated Greiner One Bio Plates (789173-F), using a multidrop combi dispenser and a small sterile cassette. Compounds and controls totaling 23nL per well (negative control DMSO and positive control 9.2 uM Bortezomib-final) were immediately added to the plates using a 1536 head pin tool from Kalypsys. The plates were then covered with stainless steel gasket lids from Kalypsys and incubated for 48 hours at 37C under 95% relative humidity with 5% CO2. After 48 hours, the plates were removed and allowed to reach room temperature before 3 uL of Cell Titer Glo reagent (Promega) were added using an Aurora Flying Reagent Dispenser Bioraptor. The plates were then spun at 1000 rpms to remove bubbles and incubated for 15 minutes at room temperature before reading on a ViewLux using a luminescent filter with a 10 second exposure. The relative luciferase units were used to calculated percent activity using DMSO as 100% and Bortezomib as 0%.
Turning to `CN1CCN(c2ncc(-c3cc(Cl)cc(Cl)c3Cl)c(N)n2)CC1`, the cell viability, % of control (lower = more cytotoxic) amounted to 54.8%.

With `COc1cc2nccc(Oc3ccc(NC(=O)Nc4ccc(F)cc4F)c(F)c3)c2cc1OC`, the cell viability, % of control (lower = more cytotoxic) came out at 205%.

Consider `C[C@@H](O)[C@H]1C(=O)N2C(C(=O)OCOC(=O)C(C)(C)C)=C(SC3CN(C4=NCCS4)C3)[C@H](C)[C@H]12`, for which the cell viability, % of control (lower = more cytotoxic) turned out to be 58.2%.

For the molecule `CC1=C(CC(=O)O)c2cc(F)ccc2C1=Cc1ccc(S(C)=O)cc1` (stereo not given), the cell viability, % of control (lower = more cytotoxic) turned out to be 6.5%.

On to `Cc1nc2c([nH]1)CCN(C(=O)c1ccc(NC(=O)c3ccccc3-c3ccccc3)cc1)c1ccccc1-2`, for which the cell viability, % of control (lower = more cytotoxic) was 48.7%.

With `CC1(C)[C@H]2CC[C@]3(C)[C@@H](C(=O)C=C4[C@@H]5C[C@@](C)(C(=O)O)CC[C@]5(C)CC[C@]43C)[C@@]2(C)CC[C@@H]1O`, the cell viability, % of control (lower = more cytotoxic) amounted to 139%.

For the molecule `CC1(C)C(N(O)C(=O)Nc2ccc(Cl)cc2)N(c2ccc(Cl)cc2)C(=O)N1CC(=O)NN=CC=Cc1ccc([N+](=O)[O-])o1` (stereo not given), the cell viability, % of control (lower = more cytotoxic) turned out to be 3.85%.

On to `CCC(=O)N1CCN(c2ccc(-n3c(=O)ccc4cnc5ccc(-c6cnc7ccccc7c6)cc5c43)cc2C(F)(F)F)CC1`, for which the cell viability, % of control (lower = more cytotoxic) is 6.39%.

For the molecule `Cc1ccc(NC(=O)c2ccc(CN3CCN(C)CC3)cc2)cc1Nc1nc(-c2cccnc2)cs1`, the cell viability, % of control (lower = more cytotoxic) amounted to 14.8%.

Regarding `Cc1cc(OCCCS(C)(=O)=O)cc(C)c1-c1cccc(COc2ccc3c(c2)OC[C@H]3CC(=O)O)c1`, the cell viability, % of control (lower = more cytotoxic) came to 168%.

As to `CCCCCCCCCCCCCCCC(=O)O[C@H]1[C@@H](O)[C@@H](O)[C@@H]([C@H](NC(=O)[C@@H]2C[C@@H](CCC)CN2C)[C@H](C)Cl)O[C@@H]1SC`, the cell viability, % of control (lower = more cytotoxic) was 218%.

As for `CN[C@H]1[C@@H](O[C@@H]2[C@H](O[C@@H]3[C@@H](O)[C@@H](O)[C@@H](N=C(N)N)[C@@H](O)[C@@H]3N=C(N)N)O[C@H](C)[C@@]2(O)C=O)O[C@@H](CO)[C@@H](O)[C@H]1O`, the cell viability, % of control (lower = more cytotoxic) stood at 122% [at 15.3 µM].

Turning to `CC(=O)OCC(=O)[C@@]12OC(C)(C)O[C@H]1C[C@H]1[C@@H]3C[C@H](F)C4=CC(=O)C=C[C@]4(C)[C@@]3(F)[C@@H](O)C[C@@]12C`, the cell viability, % of control (lower = more cytotoxic) is 76.3%.

Consider `CN[C@@H]1[C@@H](O)[C@@H](O[C@@H]2[C@@H](O)[C@H](O[C@H]3O[C@H](CN)[C@@H](O)[C@H](O)[C@@H]3O)[C@@H](N)C[C@@H]2NC(=O)[C@@H](O)CN)OC[C@]1(C)O`, for which the cell viability, % of control (lower = more cytotoxic) stood at 111%.

As to `Nc1[nH]nc2nnc(-c3c(-c4ccccc4)nn4ccccc34)cc12`, the cell viability, % of control (lower = more cytotoxic) is 5.31%.

With `O=C(Nc1cccc(Cl)c1)Nc1ncc(CCNc2ncnc3ccsc23)s1`, the cell viability, % of control (lower = more cytotoxic) came to 122%.

Consider `C=CCc1cccc(C=NNC(=O)CN2CCN(Cc3ccccc3)CC2)c1O`, for which the cell viability, % of control (lower = more cytotoxic) came out at 67.9%.

With `CCNC(=O)Nc1ccc(Oc2ncnc(N)c2C=NOC)cc1Cl`, the cell viability, % of control (lower = more cytotoxic) turned out to be 52.6%.

As to `OC[C@H]1O[C@@H](O[C@H]2[C@@H](O)[C@@](O)(CO)O[C@@H]2CO)[C@H](O)[C@@H](O)[C@@H]1O`, the cell viability, % of control (lower = more cytotoxic) came out at 137%.

Take `O=C(NCCCCN1CCOCC1)c1cc2ccccc2o1`: the cell viability, % of control (lower = more cytotoxic) stood at 213%.

For `N#CC1(c2cccc(C(=O)Nc3cc(Oc4ccc5nc(NC(=O)C6CC6)sc5n4)ccc3F)c2Cl)CC1`, the cell viability, % of control (lower = more cytotoxic) was found to be 7.3%.

In the case of `C[C@]12CCC3=C4CCC(=O)C=C4CC[C@@H]3[C@H]1CC[C@@]2(O)CC#N`, the cell viability, % of control (lower = more cytotoxic) is 106%.

For `Cc1csc(-c2nnc(Nc3ccc(Oc4ncccc4-c4ccnc(N)n4)cc3)c3ccccc23)c1`, the cell viability, % of control (lower = more cytotoxic) was 24.7%.

With `COC(=O)[C@H](c1ccccc1Cl)N1CCc2sccc2C1`, the cell viability, % of control (lower = more cytotoxic) came to 95.6%.

As for `COc1ccc(-c2nc3ccc(C4=NNC(=O)CC4C)cc3[nH]2)cc1` (stereo not given), the cell viability, % of control (lower = more cytotoxic) stood at 263%.

For `c1ccc(CNc2nc(N3CCOc4ccccc43)nc3c2CCCC3)cc1`, the cell viability, % of control (lower = more cytotoxic) was determined as 233%.

In the case of `C[C@@H]1[C@H](C)CC[C@]2(C(=O)O)CC[C@]3(C)C(=CC[C@@H]4[C@@]5(C)CC[C@H](O)C(C)(C)[C@H]5CC[C@]43C)[C@@H]12`, the cell viability, % of control (lower = more cytotoxic) turned out to be 41.3% [at 92.2 µM].

Regarding `CCOC(=O)N1c2ccc(C(F)(F)F)cc2[C@@H](N(Cc2cc(C(F)(F)F)cc(C(F)(F)F)c2)C(=O)OC)C[C@H]1CC`, the cell viability, % of control (lower = more cytotoxic) was found to be 115%.

As to `COc1ccc(Cn2ccc3ccc(C(=O)NO)cc32)cc1`, the cell viability, % of control (lower = more cytotoxic) stood at 250%.

In the case of `CN1C(=O)C(Cc2c[nH]c3ccccc23)NC1=S` (stereo not given), the cell viability, % of control (lower = more cytotoxic) was 70.1%.

Regarding `Nc1ncnc2c1ncn2[C@@H]1O[C@H](CO)[C@@H](O)[C@@H]1O`, the cell viability, % of control (lower = more cytotoxic) turned out to be 108%.

In the case of `CN1CCN(c2cccc(Nc3nc4c(-c5ccc(S(C)(=O)=O)cc5)cccn4n3)c2)CC1`, the cell viability, % of control (lower = more cytotoxic) turned out to be 83%.

On to `C=C[C@@H]1CN2CCC1C[C@@H]2C(O)c1ccnc2ccc(OC)cc12` (stereo not given in full), for which the cell viability, % of control (lower = more cytotoxic) stood at 130%.

In the case of `CN(C)c1ccccc1CN1CCCN(Cc2ccccc2N(C)C)C1c1ccncc1`, the cell viability, % of control (lower = more cytotoxic) was 13.5%.

On to `Cc1ccccc1C(C(=O)NC1CCCCC1)N(C(=O)CNc1ccc(C#N)cc1)c1cccc(F)c1` (stereo not given), for which the cell viability, % of control (lower = more cytotoxic) worked out at 161%.

For `CC(=O)O[C@]1(C(C)=O)CC[C@H]2[C@@H]3C=C(Cl)C4=CC(=O)[C@@H]5C[C@H]5[C@]4(C)[C@@H]3CC[C@@]21C`, the cell viability, % of control (lower = more cytotoxic) worked out at 42.4%.

`O=C1NC(=O)C(=Cc2ccc(-c3ccc(F)cc3O)o2)S1`: the cell viability, % of control (lower = more cytotoxic) was found to be 31.9%.

As to `CC(C)C[C@@H](N)[C@H](O)C(=O)N[C@H](C(=O)N[C@H](C(=O)N[C@@H](CC(=O)O)C(=O)O)C(C)C)C(C)C`, the cell viability, % of control (lower = more cytotoxic) stood at 128%.

Consider `O=C(Nc1ccc(OC(F)(F)F)cc1)c1sccc1NCc1ccnc2ccccc12`, for which the cell viability, % of control (lower = more cytotoxic) worked out at 42.4%.

On to `Cc1cc(CS(=O)(=O)c2ccccc2)cc(OCc2ccc(CN3CCC[C@H]3CO)cc2)c1`, for which the cell viability, % of control (lower = more cytotoxic) was found to be 318%.
